An excerpt weighted towards active compounds, which were near 1.6% of everything screened.
KCNQ2 pot – potentiators of rat KCNQ2 potassium channel | Potassium voltage-gated channel subfamily KQT member 2 (Rattus norvegicus), O88943 | CHO-K1 KCNQ2, FluxOR thallium flux fluorescence; active compounds read high | B-score at 10 µM | actives 0.54% (n = 310,000) | AID 2239, 2010;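 active = fluorescence ratio B-score at least 3 SD of library B-scores, with initial fluorescence B-score within 3 of them, cut at about 5.3 in these data; same plate scores as AID 2156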;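 note: B-score of peak minus minimum over baseline fluorescence ratio after K+ and Tl+ stimulus; positive B-score means potentiation of KCNQ2 with more thallium influx and brighter signal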
Target sequence (O88943 whole entry, looked up): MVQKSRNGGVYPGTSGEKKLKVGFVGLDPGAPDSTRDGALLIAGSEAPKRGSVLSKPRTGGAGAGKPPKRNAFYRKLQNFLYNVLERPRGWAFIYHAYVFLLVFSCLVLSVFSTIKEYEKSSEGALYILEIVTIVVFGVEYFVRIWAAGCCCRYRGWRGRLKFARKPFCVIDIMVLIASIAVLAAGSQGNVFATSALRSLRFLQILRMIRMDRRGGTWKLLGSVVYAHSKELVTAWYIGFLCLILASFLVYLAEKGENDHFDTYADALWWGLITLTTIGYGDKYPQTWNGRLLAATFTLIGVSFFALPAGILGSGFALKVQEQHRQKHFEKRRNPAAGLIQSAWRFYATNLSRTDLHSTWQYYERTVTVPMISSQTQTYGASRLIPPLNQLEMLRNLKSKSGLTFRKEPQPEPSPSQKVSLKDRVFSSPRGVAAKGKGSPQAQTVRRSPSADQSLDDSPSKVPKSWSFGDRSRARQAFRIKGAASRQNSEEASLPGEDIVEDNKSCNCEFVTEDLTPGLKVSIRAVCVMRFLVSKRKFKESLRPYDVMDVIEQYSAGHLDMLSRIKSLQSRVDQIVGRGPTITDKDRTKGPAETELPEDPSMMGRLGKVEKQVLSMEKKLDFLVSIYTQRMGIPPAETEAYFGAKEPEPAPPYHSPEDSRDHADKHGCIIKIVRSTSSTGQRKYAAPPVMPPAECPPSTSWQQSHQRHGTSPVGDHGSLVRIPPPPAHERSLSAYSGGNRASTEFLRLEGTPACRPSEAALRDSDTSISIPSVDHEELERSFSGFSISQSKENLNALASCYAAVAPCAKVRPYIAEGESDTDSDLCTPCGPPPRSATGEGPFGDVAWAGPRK
KCNQ2 block – rat KCNQ2 potassium channel inhibitors, primary screen, cell-based, CHO-K1, FluxOR thallium flux, B-score; Potassium voltage-gated channel subfamily KQT member 2 (Rattus norvegicus), O88943; 20 min; active compounds read low; B-score at 10 µM; actives 1.1% (n = 310,000);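 active = fluorescence ratio B-score at most minus 3 library SDs, with starting brightness B-score within 2 library SDs, cut at about -5.5 in these data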
Starred values were filed as active, the others as inactive; i = inactive; . = no result given.

SMILES	KCNQ2 pot	KCNQ2 block
COc1ccc(OC)c(C(=O)NC(CC(N)=O)c2ccc(NC(C)C)c([N+](=O)[O-])c2)c1 (stereo not drawn)	-9.64	-9.64*
Cc1cccc(NC(=O)C(Cc2ccccc2)n2cccc2)c1 (stereo not drawn)	-5.73	-5.73*
CCC1CCCCN1C(=S)NC(=O)c1cccs1 (stereo not drawn)	4.63	i
O=C(Cc1nc2ccccc2[nH]1)c1ccc(Cl)cc1	.	i
CCOc1cc(CNCCSc2nnnn2C)cc(Br)c1OCc1ccccc1	.	i
CS(=O)(=O)c1ccc(Cl)c(NC(=O)c2cc(S(=O)(=O)N3CCOCC3)ccc2N2CCCC2)c1	0.25	i
O=C(COC(=O)C1CCN(c2ccc(C(F)(F)F)cn2)CC1)NCCc1ccccc1	1.92	i
C=CCOc1c(Br)cc(/C=N/O)cc1OCC	.	i
Cc1ccc(S(=O)(=O)NCC(=O)N(CC(=O)NCc2ccco2)Cc2ccc(F)cc2)cc1	.	i
O=C(NCc1ccc(/C=N\NC(=O)C(=O)Nc2ccccc2Br)o1)C(=O)Nc1ccccc1	1.27	i
CC1CCN(C(=O)COc2ncnc3ccccc23)CC1	0.45	i
COc1ccc(C2c3c(oc4ccc(Cl)cc4c3=O)C(=O)N2CCN2CCOCC2)cc1 (stereo not drawn)	-6.63	-6.63*
COc1ccc(-c2csc3ncn(CC(=O)N4CCOCC4)c(=O)c23)cc1	.	i
O=c1cc(-c2ccccc2)c2c(O)cc(O)cc2o1	1.37	i
COc1cccc(-c2nnc(NC(C)=O)o2)c1	0.28	i
CCn1c(C)nc2cc(C(=O)N/N=C/c3ccc(OC)c(O)c3)ccc21	0.68	i
O=C(Nc1cccc(F)c1)c1ccc(Cn2cc([N+](=O)[O-])cn2)o1	5.49*	i
C=CCn1c(CSCc2ccccc2)nnc1SCC(=O)NCc1ccccc1	-5.55	-5.55*
CCOC(=O)C1CCCN(C(=O)c2cc(-c3ccc(C)cc3)nc3ccccc23)C1 (stereo not drawn)	-5.63	-5.63*
CN(C1CCCCC1)C(CNS(=O)(=O)c1ccccc1)c1ccccc1 (stereo not drawn)	.	i
CC(CCc1ccco1)N(C)S(=O)(=O)c1csc(C(N)=O)c1 (stereo not drawn)	0.17	i
COC(=O)C(CC(=O)c1ccc(Cl)cc1)c1ccc(C(C)C)cc1 (stereo not drawn)	-5.86	-5.86*
Cc1ccc(C(C)(C)C)c(SCC(=O)Nc2nnc(C)s2)c1	1.37	i
Cc1cccn2c(=O)c(C=NCCO)c(Nc3ccc(Cl)cc3)nc12	.	i
COCn1c(-c2cccc(Br)c2)nc2ccccc21	-5.9	-5.9*
SMILES	KCNQ2 pot	KCNQ2 block
CCn1c(=O)c(C(=O)NCc2ccc(OC)cc2)c(O)c2ccccc21	.	i
S=c1[nH]nc(COc2ccccc2)n1/N=C/c1ccc(Cl)c(Cl)c1	.	i
CCOC(=O)C1CCN(c2c(C(=O)c3ccccc3)cnc3ccc(Cl)cc23)CC1	-5.58	-5.58*
CCOC(=O)N1CCN(C(=O)C2CCC(=O)N(CCCN3CCCC3=O)C2)CC1 (stereo not drawn)	1.72	i
COc1ccc2nc(N=Nc3c(O)ccc4ccccc34)sc2c1	8.17*	i
CCOC(=O)Cn1c(S(=O)(=O)Cc2ccc(Cl)cc2)nc(-c2ccccc2)c1-c1ccccc1	-6.52	-6.52*
COc1ccc(-c2nnc(SC(C)C(=O)NCc3ccc4c(c3)OCO4)n2Cc2ccco2)cc1 (stereo not drawn)	-8.25	-8.25*
Cc1ccc(-c2csc3nc[nH]c(=S)c23)cc1	13.6*	i
COc1cc(-c2nnc(SCc3ccccc3Cl)o2)cc(OC)c1OC	-6.83	-6.83*
COc1cc2c(cc1OC)C(C)N(S(=O)(=O)c1cccs1)CC2 (stereo not drawn)	1.16	i
CCN(CC)CC(O)COC(c1ccccc1)c1ccccc1 (stereo not drawn)	0.53	i
CN(C)c1ccc(-c2nc3cnccn3c2Nc2ccc3c(c2)OCCO3)cc1	-6.39	-6.39*
CN(C)c1ccc(CNCCC(Cc2ccccc2)c2ccco2)cc1 (stereo not drawn)	.	i
O=C(C(Cc1ccccc1)n1cccc1)N1CCN(c2cccc(Cl)c2)CC1 (stereo not drawn)	-5.78	-5.78*
Cc1ccc(C)c2nc(SCC(=O)N3CCCc4ccccc43)c(C#N)cc12	-7.74	-7.74*
O=C(Nc1nccs1)c1ccc(Br)s1	1.2	i
Cc1ccccc1C(=O)c1cccn1CC(=O)NCCN1CCN(c2cccc(C)c2C)CC1	.	i
COc1cc(C(=O)NCCN2C(=O)S/C(=C\c3ccc(F)cc3)C2=O)ccc1OCC(=O)N1CCOCC1	.	i
O=C1C[C@@H](c2ccccc2)Oc2cc(O)cc(O)c21	0.64	i
CC(C)(C)c1ccc(OCCN2CCCC2)cc1	.	i
CCCCc1nnc(SC(C)C(=O)Nc2nccs2)n1C (stereo not drawn)	.	i
CCOC(=O)C[C@H]1c2cc(F)ccc2S(=O)(=O)N1Cc1ccc(OC)cc1	.	i
Cc1ccc(C(OCC(O)CN2CCCCC2CO)c2ccccc2)cc1 (stereo not drawn)	0.03	i
CC(=O)Cn1nnc2sc3c(c2c1=O)CCC(C(C)(C)C)C3 (stereo not drawn)	.	i
Cc1cccc(N=Cc2cc(Br)cc(Cl)c2O)c1	9.35*	i
SMILES	KCNQ2 pot	KCNQ2 block
CC1CCN(C(=O)Cn2c(=O)n(Cc3ccco3)c(=O)c3sccc32)CC1	.	i
OCC[C@@H]1C[C@@H](O)[C@H](O)[C@@]2(CCCc3ccccc3O2)O1	0.83	i
CCOc1ccc(S(=O)(=O)N2CCN(C(=O)CCC(=O)N3CCOCC3)CC2)cc1	0.62	i
Cc1ccc(NC(=O)c2ccc(OC(=O)c3ccco3)cc2)cc1	.	i
COc1cc2c(c3oc(-c4ccccc4)cc(=O)c13)C=CC(C)(C)O2	-5.96	-5.96*
COc1ccccc1OCC(=O)N/N=C1\CCc2ccccc21	-5.64	-5.64*
O=C1c2ccsc2SCCN1Cc1c(F)cccc1Cl	.	i
CCOC(=O)C1(Cc2cccc(F)c2)CCN(C(=O)c2cnccn2)CC1	0.95	i
CCN(CC(=O)NC(C)(C)C)C(=O)c1ccc2c(c1)S(=O)(=O)c1ccccc1C2=O	0.1	i
O=S(=O)(c1ccc2oc3ccc(S(=O)(=O)N4CCCCC4)cc3c2c1)N1CCCCC1	.	i
COc1ccc(CNc2nc3ccccc3n2CCN2CCCCC2)cc1	.	i
CCCCCCC(=O)N/N=C/c1ccco1	9.98*	i
CC(C)c1ccc(NC(=O)[C@H](Cc2c[nH]c3ccccc23)NC(=O)[C@@H]2Cc3ccccc3CN2)cc1	-8.23	-8.23*
CC(C)CN1CCC(CN(C)Cc2nc(-c3cnccn3)no2)CC1	0.3	i
Cc1ccc(Cc2c(C)[nH]c(=S)[nH]c2=O)cc1	.	i
CCCOc1ccc(C(=O)CCN2CCCCC2)cc1	.	i
Oc1[nH]c2c(Cl)cc(Cl)cc2c1N=NC(=S)NCC1CCCO1 (stereo not drawn)	10.9*	i
CCOC(=O)Cn1c(=NC(=O)CSC(C)=O)sc2ccccc21	-6.77	-6.77*
CCOc1cc(CNn2cnnc2)cc(Br)c1OCC(=O)NC(C)(C)C	0.87	i
CN(Cc1ccccc1)S(=O)(=O)c1ccc(Cl)nc1	.	i
O=C(CSc1ccc(-c2ccc(Cl)cc2)nn1)Nc1ccc2c(c1)OCCO2	.	i
Cn1c(=O)c(C(=O)c2ccccc2)nc2ccccc21	0.02	i
Cc1ccc(C(C[N+](=O)[O-])c2c(N)n(C)c(=O)n(C)c2=O)cc1 (stereo not drawn)	-8.04	-8.04*
Cc1cc(Br)c2[nH]cc(CCNC(=O)c3ccco3)c2c1	.	i

High-throughput results: PubChem BioAssay, Johns Hopkins Ion Channel Center
